The test system of the test is Plasmodium falciparum. In words: Plasmodium falciparum sporozoite viability assay. In kind it is functional, organism-based. Also on record: scale not given: in the data most compounds retested in dose-response had high values.

Molecules are shown by their SMILES. “And” between values parts separate entries of the source, which are not always exact repeats. Identical values can stand only once. In all, about 34,000 compounds went through this assay and about 290 (0.85%) showed an effect of 50% or more. Shown is part of a subset that was picked to be rich in strong results.

As for `CC(C)n1nnc(CC(=O)NCC2(c3ccccc3F)CCCC2)n1`, the “Percent Effect” value is 17.65%. For `CCOc1ccc(CC(=O)N2CCCC(n3nc(C)nc3C)C2)cc1` (stereo unspecified), the “Percent Effect” value was -2.342%.

Regarding `CCC1CN(C(=O)c2ncccc2O)CCC(=O)N1Cc1ccccc1` (stereo unspecified), the “Percent Effect” value (10 mM as filed; unlikely as a test dose) is -58.66% and -61.44%. On the same count and under the same terms, with `Cc1cncc(NC(=O)c2ccc(CN3CCCC(C(N)=O)C3)cc2)c1` (stereo unspecified) the figure was -5.227% and 10.36%; with `O=C(Nc1ccc(Cl)cn1)c1nn(C2CCS(=O)(=O)C2)c2c1CCCC2` (stereo unspecified), 72.26% and 68.39%. On to `COc1ccccc1C1(C(=O)NCCN2CCCCC2)CCOCC1`, for which the “Percent Effect” value turned out to be 7.717%.

Regarding `Cc1noc(C)c1C(=O)N1C[C@@H]2CN(Cc3cccnc3)CCO[C@@H]2C1`, the “Percent Effect” value amounted to -15.82%. As for `c1ccc(-c2nc(CN3CCOC(Cn4cccn4)C3)cs2)cc1` (stereo unspecified), for the setting “10 mM as filed; unlikely as a test dose”, the “Percent Effect” value was -13.99% and -29.39%. For `Cl.Clc1ccccc1CN1CCc2nc(C3CCCNC3)ncc2C1` (stereo unspecified), the “Percent Effect” value stood at 2.109%.

Turning to `Cc1ccc(OCCN(C)C(=O)CCCC(N)=O)c(C)c1`, the “Percent Effect” value is -6.308%. On the same count and under the same terms, with `CCCN1Cc2ccccc2CC1C(=O)NC` (stereo unspecified) the figure was -3.834%. As for `CCC(=O)NC1CCCN(C(=O)Nc2cccc(COC(C)C)c2)C1` (stereo unspecified), the “Percent Effect” value is listed as 3.429%.

Consider `OC[C@@H]1CCCN1c1ccc(-c2nc(CCc3ccccc3)no2)cn1`, for which the “Percent Effect” value is reported as -12.02%. Regarding `Cn1cc(CCC(=O)NS(=O)(=O)N2CCCc3ccccc32)cn1`, the “Percent Effect” value (10 mM as filed; unlikely as a test dose) is 95.69% and 93.95% and 93.94%.

Consider `c1csc(-c2noc(CN3CCCCC3Cn3cccn3)n2)c1` (stereo unspecified), for which, for the setting “10 mM as filed; unlikely as a test dose”, the “Percent Effect” value is 24.36% and 19.77% and 16.14%. With `COC(=O)CCCNC(=O)N1CCc2c([nH]c3ccc(Cl)cc23)C1`, the “Percent Effect” value (10 mM as filed; unlikely as a test dose) is 80.07% and 78.06%. Regarding `CC(CN1CCC(CCO)CC1)n1cnc2ccccc21` (stereo unspecified), where the note is “10 mM as filed; unlikely as a test dose”, the “Percent Effect” value was -16.85% and -31%. On the same count and under the same terms, with `Cc1nc(CN(C)Cc2cc3c(cc2OC(F)F)OCO3)cs1` the figure was -8.742% and -16.17%. On to `CN1CCCC1c1ccnc(C(=O)N(C)C2CCCCC2)c1` (stereo unspecified), for which the “Percent Effect” value is 7.615%. Still for that read-out and setting: with `Cc1cc(C)n(C2CN(CC(=O)N(C)Cc3ccc(C)o3)C2)n1` the figure was -8.906%; with `Cc1cccc(Nc2nccnc2C2CCCN2CC(N)=O)n1` (stereo unspecified), 7.262%.

With `Cc1cc(C2CCN(C(=O)c3cnn(C)c3)CC2)ccn1`, the “Percent Effect” value is listed as 2.879%. Take `CCC(O)CN1CCN(C(=O)c2sccc2OC)CC1` (stereo unspecified): the “Percent Effect” value is recorded as 5.511%. On to `Cc1nc(C)c(C(=O)OCCNc2ncccc2C#N)s1`, for which the “Percent Effect” value is reported as 25.07%.

`CCc1nc(-c2cccc(C(=O)O)c2)no1`: the “Percent Effect” value stood at 7.751%. Still for that read-out and setting: the value for `O=C(CC1CC1)N1CCCn2nnc(CNc3ncccn3)c2C1` was 2.773%. The same measure, in the same setting: with `CN(CCc1ccccn1)C(=O)c1cnn(-c2ccccc2F)c1N` the figure was -5.321%. For `COc1ccc2cc(C3CN(C(=O)COC(C)C)CCO3)ccc2c1` (stereo unspecified), the “Percent Effect” value (10 mM as filed; unlikely as a test dose) is 38.96% and 58.61% and 49.31%.

With `CC(C)OC(=O)N1CCC(Cc2ccc(C(=O)O)cc2)C1` (stereo unspecified), the “Percent Effect” value was 5.074%.

On to `COc1ccc(CC(=O)N2CCCC2Cn2cc(C)cn2)cc1OC` (stereo unspecified), for which the “Percent Effect” value (10 mM as filed; unlikely as a test dose) was 8.878% and 3.897% and 0.6031%. Same read-out and setting: the value for `COCCN(C(=O)c1ccccn1)c1nc2c(s1)CCc1c-2cnn1C` was 80.83% and 57.64% and 71.31%. With `CN(C)c1ccc(CC2COCCN(Cc3nccn3C)C2)nn1` (stereo unspecified), the “Percent Effect” value is listed as -1.339%.

For the compound `Cc1cccc(NC(=O)c2sccc2C)n1`, the “Percent Effect” value is given as 7.103%. For `CC(C)(C)n1ncc2c1CCCC2NCc1ccc2c(c1)CCO2` (stereo unspecified), the “Percent Effect” value (10 mM as filed; unlikely as a test dose) was 65.53% and 54.34%. Still for that read-out and setting: with `CCn1ncc2c1CCCC2NCc1csc(COC)n1` (stereo unspecified) the figure was -19.65% and -19.45%; with `CCCNCc1ccc(OCc2ccc3c(c2)OCCO3)cc1.Cl`, -30.54% and -21.42%.

On to `CCOc1ccc(N2CCCN=C2NC(=O)c2cccc(Cl)c2)cc1`, for which the “Percent Effect” value came out at -13.96%. Consider `O=C(O)c1ccc(=O)n(CC(c2ccc(Cl)cc2)N2CCOCC2)c1` (stereo unspecified), for which the “Percent Effect” value came to 5.86%. On the same count and under the same terms, the value for `Cc1nc(CN2CCCC(NCc3nc4ccccc4s3)C2)no1` (stereo unspecified) was 12.82%. Turning to `CCc1ccc(-c2cc(C(F)(F)F)nc(N3CCC(N)CC3)n2)cc1`, where the note is “10 mM as filed; unlikely as a test dose”, the “Percent Effect” value was 67.54% and 55.39%. For the compound `O=C(NCc1ccccc1F)N1CCC(C2OCCO2)CC1`, the “Percent Effect” value was 0.1127%.

As to `Cc1ccc(-c2noc([C@@H]3Cc4nc[nH]c4CN3)n2)cc1`, the “Percent Effect” value (10 mM as filed; unlikely as a test dose) is 79.76% and 77.83%. With `NC(=O)C1CCN(c2ccc3cc(Br)ccc3n2)C1` (stereo unspecified), the “Percent Effect” value (10 mM as filed; unlikely as a test dose) was -42.56% and -39.12%. In the case of `COc1cccc(-n2cc(CN(C)C(=O)c3cc[nH]n3)cn2)c1`, the “Percent Effect” value (10 mM as filed; unlikely as a test dose) was -69.36% and -66.93%. Consider `O=C(c1cc(Cl)c[nH]1)N(CCCO)Cc1cccnc1`, for which the “Percent Effect” value is listed as -9.649%. The same measure, in the same setting: the value for `CC(C)N1CCN(C)CC(Cc2cc(N(C)C)ncn2)C1` (stereo unspecified) was 2.091%.

These data come from ChEMBL document CHEMBL3988442, “University of Dundee, Small-Polar-MMV Screening Library” (2021).
